IL-1B inflam inh: blocks inflammasome-driven IL-1 beta release; THP-1 LPS/ATP IL-1B secretion, AlphaLISA, 16 h; hits give low values; AID 743279; activity change, % at 57.5 µM; 4.7% of 360,000 active; in the data active means activity change below about -50%; inconclusive means mostly about -30% to -49%
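THP-1 cells pretreated 1 hr with compounds (up to 57.5 uM final), then stimulated with LPS (250 ng/mL final) plus ATP (1.25 mM final); secreted IL-1B measured by AlphaLISA after 16 hr, decreased signal indicating inhibition.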
TDP1 cell CPT: DT40-hTDP1 cell growth loss with CPT; chicken DT40 Tdp1-/-;hTDP1 cells + 20 nM CPT, ATP luminescence, 48 h; Potency, µM (highest dose often 46.2 µM), without a hit: at the top dose activity change, negative = growth inhibition, usual class: inhibitors; 12% of 420,000 active; AID 686979; further: potency means the concentration at half of the fitted maximal effect; nearly all actives have a fitted effect of over 55% in size
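Chicken DT40 Tdp1-/- cells stably complemented with human TDP1 were seeded at 400 cells/well in medium containing 20 nM camptothecin, exposed to pin-transferred compounds, and grown at 37 °C for at least 48 hr. Viability was read as ATP luminescence.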
HT1080 IDH1KD tx: kills HT-1080 cells with IDH1 knockdown. HT-1080 IDH1 knockdown viability, ATP luminescence, 48 h. 2% of 360,000 active. Potency, µM (series often up to 46.1 µM), without a hit: at the highest dose activity, negative = toxicity, hits mostly cytotoxic;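 further: potency means the concentration at half of the fitted maximal effect; 0% = DMSO wells and -100% = cell-free medium wells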
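Assay cells: HT-1080 with IDH1 knockdown, 750 per well, RPMI/5% FBS. Exposure: 48 h at 37 °C following 2 h pre-incubation. Read: CellTiter-Glo luminescence; fitted concentration-response, curve class assigned.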
TDP1 cell noCPT: qHTS for Inhibitors of human tyrosyl-DNA phosphodiesterase 1 (TDP1): qHTS in cells in absence of CPT; DT40 Tdp1-/- hTDP1 cells, no CPT, ATP luminescence, 48 h; Potency, µM (series often up to 46.2 µM), inactives show at the top dose activity change, negative = growth inhibition, usual class: inhibitors; 15% of 420,000 active; AID 686978, 2013; further: potency means the concentration at half of the fitted maximal effect; nearly all actives have a fitted effect of over 55% in size
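Chicken DT40 Tdp1-/- cells complemented with human TDP1, screened without camptothecin (DMSO vehicle only), 400 cells/well. Compounds pin-transferred, cells incubated at 37 °C for at least 48 hr. Growth read as ATP-dependent luminescence (CellTiter-Glo, 30 min at RT).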
uPA surface inh: blocks generation of uPA at the cell surface; cell surface uPA generation assay, qHTS; Potency, µM (top dose mostly 38.3 µM), inactives show top-dose activity change, negative = inhibition, usual class: inhibitors; 0.31% of 330,000 active; AID 540303; active means well fitted inhibition curve with a large enough effect; inconclusive means small, poorly fitted or top-dose-only effect; inactive means no such curve, though single readings can be large or run the other way; tested in mouse RAW 264.7 cells; further: potency means the concentration at half of the fitted maximal effect; nearly all actives have a fitted effect of over 55% in size
HT1080-NT tox: kills 2HG-producing HT-1080-NT fibrosarcoma cells; HT-1080-NT fibrosarcoma viability, CellTiter-Glo ATP luminescence, 48 h; Potency, µM (top dose mostly 46.1 µM), inactives show top-dose activity, negative = less viability, usual class: cytotoxic; 1.6% of 360,000 active;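 further: NT is the 2HG producing partner of a matched IDH1 knockdown line; potency means the concentration at half of the fitted maximal effect; 0% = DMSO-treated cells and -100% = media-only wells without cells; nearly all actives have a fitted effect of over 55% in size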
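HT-1080-NT; 750 cells/well; 5% FBS RPMI; 48 h compound, 37 degrees C; CellTiter-Glo luminescence; curve fitting and curve-class assignment.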
The depositor's hits bear a star; ? = inconclusive; . = no result shown. This is a sample that favours compounds with a hit; in the whole collection about 19% have one here. Unless noted, the call rests on the fitted dose curve; in most records, active means well fitted curve in the direction sought with a large enough effect; inconclusive means small, poorly fitted or top-dose-only effect, or another doubt; inactive means no such curve, though single readings can be large; an effect the other way counts as inactive or inconclusive. Unless noted, on the % scale 0 is the no-effect control and ±100 the full control effect.

SMILES	IL-1B inflam inh	TDP1 cell CPT	HT1080 IDH1KD tx	TDP1 cell noCPT	uPA surface inh	HT1080-NT tox
CC1Cc2ccccc2N1C(=O)CSc1nc2c(c(=O)n(C)c(=O)n2C)n1Cc1ccccc1 (stereo not drawn)	-13.8	23.1µM*	-2.9%	20.6µM*	10.9%	3.8%
COc1ccc(C(=O)Nc2ccc(C3=NNC(=O)CC3C)cc2NC(=O)c2ccc(OC)cc2)cc1 (stereo not drawn)	?	?	-20.8%	23.1µM*	-4.0%	-10.0%
CC(=O)NCCNc1ccnc(-c2ccccc2C(F)(F)F)n1	.	-4.3%	.	19.4%	.	.
O=C(C=Cc1ccco1)c1ccc([N+](=O)[O-])cc1	-25.0	-3.7%	15.3%	-21.7%	-0.9%	6.3%
c1cc(-c2sc(-c3ccncc3)c(-c3ccncc3)c2-c2ccncc2)ccn1	.	?	-29.5%	10.3µM*	10.1%	-22.0%
CC(C)Cn1c(SCC(=O)N2CCN(S(=O)(=O)c3ccccc3)CC2)nc2ccccc21	-51.9*	18.4µM*	-0.6%	?	10.1%	-15.2%
CC(C)C(NS(=O)(=O)c1cccs1)C(=O)N(C)Cc1ccccc1 (stereo not drawn)	-2.1	-15.3%	?	-4.3%	-4.9%	-4.4%
CC(C)C[C@@H](CO)NS(=O)(=O)c1c(F)cccc1F	18.1	-1.3%	0.5%	-6.0%	2.3%	0.0%
COCC(=O)N(Cc1cc2ccc(C)c(C)c2n2nnnc12)C1CCCC1	32.3	?	-3.8%	?	-10.6%	-13.3%
Cc1ccc(C(=O)Nc2ccc3oc(-c4cc(Br)ccc4Cl)nc3c2)cc1	.	23.1µM*	.	?	.	.
CCCn1cnnc1CNC(=O)C1CCC(=O)N(CCc2cccc(F)c2)C1 (stereo not drawn)	11.9	-2.3%	11.5%	23.6%	4.2%	21.9%
Cc1ccc(-n2nc3c(N4CCC(C(=O)NCCc5ccccc5C)CC4)nnc(C)c3c2C)cc1	-11.0	16.4µM*	-4.4%	5.8µM*	-20.9%	-7.4%
CSc1ccc(OC2(C)CCN(Cc3ccc(OC(C)C)cc3)C2)cc1 (stereo not drawn)	-10.3	?	?	?	.	?
COc1ccc(C(=O)c2cn(Cc3ccc(F)cc3)c3c(F)cc(F)cc3c2=O)cc1	.	?	.	23.1µM*	.	.
COc1cc(OC)c2ccc(=O)oc2c1C(CC(=O)N1CCCC(C)C1)c1ccc2c(c1)OCO2 (stereo not drawn)	0.0	?	2.3%	?	23.5%	0.5%
COc1cc(OC)cc(C(=O)N2c3ccc(F)cc3CCC2C)c1 (stereo not drawn)	-1.0	10.3µM*	0.1%	11.6µM*	2.9%	-0.3%
CC1=C(C(=O)N(C(C)C)C(C)C)CC(CC(=O)NCc2cccs2)C(=O)N1Cc1ccccc1 (stereo not drawn)	-21.3	?	-2.5%	?	.	-11.7%
COCCN(C(=O)COC(=O)CCOc1cccc(C)c1)c1c(N)n(Cc2ccccc2)c(=O)[nH]c1=O	-4.1	-4.4%	8.6%	-30.3%	-3.4%	7.6%
CC(C)C[C@H]1CNC(=S)N1C[C@H]1CCCN1C[C@H](CC(C)C)N1C[C@H](CC(C)C)N(CCc2ccccc2)C1=S	-16.1	?	?	25.9µM*	.	-21.4%
COc1ccc(NC(=O)CC2Sc3ncnn3C2=O)cc1 (stereo not drawn)	14.9	5.17µM*	-4.6%	11.6µM*	-29.3%	-2.4%
Cc1onc(-c2ccccc2)c1C(=O)N(Cc1ccccc1)C(C)C	23.5	?	5.2%	25.9µM*	-1.4%	?
CCOc1ccc(OC(=O)c2cn(-c3ccc(C)cc3)c(=O)c3ccccc23)cc1	.	?	.	16.4µM*	.	.
COc1cc(COc2ccc(S(=O)(=O)N3CCOCC3)cc2[N+](=O)[O-])ccc1OC(F)F	-11.4	18.4µM*	-26.0%	?	-8.6%	-5.6%
COc1ccccc1Cc1c(-c2ccc(C#N)cc2)nc2c3ccccc3ccn12	-8.1	20.6µM*	-16.6%	20.6µM*	.	-22.7%

Bioassay records: PubChem, National Center for Advancing Translational Sciences (NCATS)
